High-throughput results deposited in PubChem by National Center for Advancing Translational Sciences (NCATS).
Only some compounds are listed: those with a hit (about 5.7% of all), similar ones and a draw of the others.
RORgamma inh – qHTS for inhibitors of ROR gamma transcriptional activity; 5.4% of 310,000 active; AID 2551, 2010; Drosophila S2 Gal4-RORgamma UAS-luciferase reporter, 20 h; Potency, µM (doses to about 53.6 µM), hits mostly inhibitors; note: nearly all actives have a fitted effect of over 60% in size
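Schneider cells (Drosophila), stable Gal4 DBD–ROR gamma + UAS-luc; 1 hr cmpd preincubation; Cu2+ induction 700 uM final; 20 hr ambient; luminescence.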
VP16 counter – VP16 counterscreen qHTS for inhibitors of ROR gamma transcriptional activity | Drosophila S2 Gal4-VP16 UAS-luciferase, luminescence, 20 h | Potency, µM (series often up to 53.6 µM), usual class: inhibitors | 3.5% of 310,000 active | AID 2546, 2010;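 note: Gal4-VP16 expression switched on by copper sulfate through the metallothionein promoter; nearly all actives have a fitted effect of over 50% in size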
NPSR antag – qHTS Assay for Antagonists of the Neuropeptide S Receptor: cAMP Signal Transduction. Q6W5P4. CHO-NPSR cells, cAMP TR-FRET, antagonist mode. Potency, µM (doses to about 38.3 µM), usual class: inhibitors. 1% of 220,000 active. AID 1461, 2008; note: nearly all actives have a fitted effect of over 50% in size
B2AR arrestin – qHTS assay of beta-arrestin-biased ligands of beta2-adrenergic receptor | Beta-2 adrenergic receptor (Homo sapiens), P07550 | beta-arrestin recruitment to beta2AR, cell-based reporter | Potency, µM (highest dose often 46.1 µM), actives largely listed as activators | 0.02% of 330,000 active; note: nearly all actives have a fitted effect of over 65% in size
Target sequence (P07550 whole entry, looked up): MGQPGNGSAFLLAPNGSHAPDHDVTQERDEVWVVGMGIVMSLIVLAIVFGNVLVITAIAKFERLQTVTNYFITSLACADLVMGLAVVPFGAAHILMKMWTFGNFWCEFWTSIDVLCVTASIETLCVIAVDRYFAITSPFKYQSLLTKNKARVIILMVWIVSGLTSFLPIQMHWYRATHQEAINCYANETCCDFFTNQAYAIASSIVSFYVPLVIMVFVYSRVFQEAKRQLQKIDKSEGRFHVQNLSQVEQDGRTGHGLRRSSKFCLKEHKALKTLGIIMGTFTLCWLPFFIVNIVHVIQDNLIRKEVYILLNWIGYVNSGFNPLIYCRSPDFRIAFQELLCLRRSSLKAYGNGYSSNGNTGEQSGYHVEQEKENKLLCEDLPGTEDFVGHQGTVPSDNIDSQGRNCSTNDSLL
Of the large screens only hits and unclear results are named; the others gave an inactive call. Calls come from the whole dose curve; as a rule, active = well fitted curve in the direction sought with a large enough effect; inconclusive = small, poorly fitted or top-dose-only effect, or another doubt; inactive = no such curve, though single readings can be large; an effect the other way counts as inactive or inconclusive.

COc1ccc(-c2cc(C(=O)N3CCCC3)no2)cc1	RORgamma inh 4µM, VP16 counter 10µM (no result: NPSR antag)
Cc1ccc(NC(=S)N/N=C/c2ccc(Cl)c([N+](=O)[O-])c2)cc1	RORgamma inh 18µM, VP16 counter inconclusive, NPSR antag inconclusive
COc1cccc(CN(C)C(=S)Nc2cccc(C)c2)c1	RORgamma inh 11µM, VP16 counter inconclusive
CN1CCN(CCCNC(=O)c2cc3c(-c4ccc(Cl)cc4)nn(C)c3s2)CC1	NPSR antag 10µM
C[C@@H](c1ccccc1)N1C(=O)[C@H]2[C@H]3[C@H](O)[C@H](O)C/C(=N/NC(=O)OCc4ccccc4)[C@H]3CC[C@@H]2C1=O	none (no result: NPSR antag, B2AR arrestin)
CSc1ccccc1-c1nnc(NC(=O)Cc2ccccc2)o1	RORgamma inh 1µM, VP16 counter 2.5µM (no result: NPSR antag)
CN1CCC2(CC1)N=C(c1ccc(F)cc1)C(=S)N2C(=O)c1ccc(C(C)(C)C)cc1	RORgamma inh 13µM, VP16 counter inconclusive, NPSR antag inconclusive
CCOc1cc(NC(=S)NC)c(OCC)cc1NC(=O)c1ccc(OC)cc1	RORgamma inh 10µM, VP16 counter inconclusive
O=C(N/N=C1\CCCc2ccccc21)c1cccc([N+](=O)[O-])c1	RORgamma inh inconclusive
CNC(=O)[C@H]1O[C@@H](n2cnc3c(NCc4cccc(I)c4)ncnc32)[C@H](O)[C@@H]1O	none (no result: RORgamma inh, VP16 counter, NPSR antag)
O=C(NC(=S)N1CCCCCC1)c1ccccc1	RORgamma inh 1.4µM, VP16 counter 1.8µM (no result: NPSR antag)
Nc1nonc1-c1nc2ccccc2n1Cc1ccc(F)cc1Cl	RORgamma inh 15.8µM, VP16 counter inconclusive
NS(=O)(=O)c1ccc(CCNC(=O)c2coc3ccccc3c2=O)cc1	none (no result: NPSR antag)
Cc1nc(-c2ccccn2)nc(N(C)c2ccccc2)c1Cl	RORgamma inh 0.316µM, VP16 counter 1.58µM (no result: NPSR antag)
O=C1NC(=S)S/C1=C\C=C\c1ccc([N+](=O)[O-])o1	RORgamma inh 5.62µM, VP16 counter 4.47µM, NPSR antag 7.94µM
O=C(NCCc1ccccc1)c1ccc([N+](=O)[O-])cc1	RORgamma inh 7.9µM, VP16 counter inconclusive
N#CCCCSc1nnnn1-c1cc(C(F)(F)F)cc(C(F)(F)F)c1	none (no result: NPSR antag, B2AR arrestin)
COc1cccc(-c2cc(=O)c3ccc(OC)cc3o2)c1	none (no result: NPSR antag, B2AR arrestin)
COc1ccc(-c2nn(-c3ccccc3)cc2/C=N/NC(=O)c2cccc(S(=O)(=O)Nc3ccccc3Cl)c2)cc1	RORgamma inh 1.78µM, VP16 counter 1.78µM
O=C(NC(=S)Nc1ccc(Br)cn1)c1cccs1	RORgamma inh 2.2µM, VP16 counter 8.9µM
Cc1cc(C)c2sc(NNC(=O)c3ccc(S(=O)(=O)N4CCc5ccccc5C4)cc3)nc2c1	RORgamma inh 4.5µM, VP16 counter 5µM
O=C(Nc1ccc(NC(=O)c2ccco2)nc1)c1ccccn1	RORgamma inh inconclusive, VP16 counter 1.78µM
Cc1ccc(CN(C)C(=O)CSc2nnc3n2CCCCC3)c(C)c1	none (no result: RORgamma inh, VP16 counter, NPSR antag)
CC(=O)Nc1ccc(S(=O)(=O)NC2=C(N3CCN(C)CC3)C(=O)c3ccccc3C2=O)cc1	RORgamma inh 13µM (no result: NPSR antag)
Cc1ccsc1/C=C1\CCc2ccccc2C1=O	RORgamma inh inconclusive, VP16 counter 11.2µM
CN(C)c1ccc(-c2nc3cc(N)ccc3o2)cc1	RORgamma inh 7.94µM, VP16 counter 7.08µM (no result: NPSR antag)
COc1ccc(-c2nnc(C3CCN(S(=O)(=O)c4ccccc4)CC3)o2)cc1	RORgamma inh inconclusive (no result: NPSR antag)
COc1cc(-c2cc(C(=O)Nc3ccc(S(=O)(=O)Nc4ncccn4)cc3)c3ccccc3n2)cc(OC)c1OC	VP16 counter 11µM
CCOC(=O)c1sc(NNC(=O)c2ccc(C)cc2)nc1C	RORgamma inh 0.794µM, VP16 counter inconclusive
O=C(Nc1ccc(-n2cnnn2)cc1)c1cn2ccccc2n1	none
COc1ccc(C(=O)Cn2c(C)nc([N+](=O)[O-])c2Br)cc1	VP16 counter inconclusive
COc1ccc(-c2nn(-c3ccccc3)cc2/C=N/NS(=O)(=O)c2ccccc2)cc1	RORgamma inh inconclusive, NPSR antag inconclusive
N#Cc1cnc(SCCc2ccccc2)nc1N	none (no result: VP16 counter)
CSc1cccc(NC(=S)N(Cc2ccc(C)cc2)Cc2ccccn2)c1	RORgamma inh 12.6µM
Clc1nc2ccccc2cc1/C=N/Nc1nc2ccccc2[nH]1	none
Cc1ccc(N(C)C(=O)CN(C)S(=O)(=O)c2ccc3c(c2)n(C)c(=O)c(=O)n3C)cc1	none (no result: NPSR antag)
CCN1CCN(Cc2c(O)ccc3c2O/C(=C\C=C\c2ccccc2)C3=O)CC1	NPSR antag 4µM
Cc1ccccc1C(=O)NNC(=O)/C=C\C(=O)O	RORgamma inh 3.5µM, VP16 counter inconclusive
CCN(c1ccccc1)S(=O)(=O)c1ccc(C(=O)Nc2cccc(NC(C)=O)c2)cc1	none (no result: RORgamma inh, VP16 counter, NPSR antag)
CCN(CC)c1ccc2c(c1)CCCN2	RORgamma inh 2.8µM, VP16 counter inconclusive
O=C(N/N=C/c1ccc[nH]1)c1cc(-c2ccc(Cl)cc2)nc2ccccc12	RORgamma inh 1.4µM, VP16 counter 5.6µM
Cc1ccccc1-c1nc(N2CCOCC2)c2ccccc2n1	none (no result: NPSR antag, B2AR arrestin)
CCCCn1c(-c2cccs2)nc2nc3ccccc3nc21	none
CCOc1ccc(-c2cc(CCCC(=O)Nc3cc(OC)ccc3OC)no2)cc1	RORgamma inh inconclusive, VP16 counter inconclusive
O=C(Nc1cccc(F)c1)N1CC[C@@]2(CCCNC2)C1	none (no result: NPSR antag, B2AR arrestin)
S=c1nc(Cc2ccccc2)[nH]c2ccccc12	RORgamma inh 2.82µM, VP16 counter 6.31µM (no result: NPSR antag)
O=C(Nc1nc(=O)c2ccccc2s1)c1ccc(F)cc1	RORgamma inh 7.08µM, VP16 counter 2.82µM, NPSR antag inconclusive
COc1ccccc1CNC(=S)NCc1ccc(Cl)cc1	RORgamma inh 4µM, VP16 counter 7.1µM (no result: NPSR antag)
COc1ccc(NC(=S)Nc2cnc3ccccc3c2)c(OC)c1	RORgamma inh 11.2µM
CN1/C(=C\C(=O)c2ccco2)C(C)(C)c2ccccc21	RORgamma inh inconclusive, VP16 counter 10µM
S=C(Nc1ccc(Cl)cc1)N(CCCN1CCOCC1)Cc1cccs1	RORgamma inh 13µM
Cc1nc(NCc2ccc(S(N)(=O)=O)cc2)c2c(C)c(C)sc2n1	none (no result: NPSR antag)
Cn1c(-c2c(N)n(CCCc3ccccc3)c3nc4ccccc4nc23)nc2ccccc21	RORgamma inh 0.79µM, VP16 counter 2.8µM
CC(=O)Nc1ccc(-c2cc(C(=O)O)c3ccccc3n2)cc1	RORgamma inh 10µM, VP16 counter inconclusive
